The values that follow come from PubChem BioAssay (NCATS).

Test [1] can be described thus: qHTS profiling of the MIPE4 collection as inhibitors of Plasmodium falciparum (3D7) proliferation (AID 743344).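 Note: scaled between DMSO vehicle wells and 0.29 µM artemisinin as full inhibition.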 The settings on record: P. falciparum 3D7 in erythrocytes, SYBR Green DNA fluorescence, 72 h; at 28.5 µM unless noted. A digest of the protocol: (§1)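 Parasite DNA was quantified by SYBR Green I fluorescence (ex 485, em 535 nm) after overnight lysis in saponin/Triton buffer at room temperature. Cultures at 0.3% parasitemia and 2.5% hematocrit were first exposed to compound for 72 h at 37 C; signals were normalised to artemisinin (0.29 uM) and vehicle wells.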

Test [2] can be described thus: qHTS profiling of the MIPE4 collection as inhibitors of Plasmodium falciparum (DD2) proliferation (AID 743345). As to conditions: P. falciparum Dd2 in erythrocytes, SYBR Green DNA, 72 h; at 28.5 µM unless noted. A digest of the protocol: as §1
For orientation: In qHTS, concentration-response curves come from the screen itself.

The nature of test [3]: qHTS profiling of the MIPE4 collection as inhibitors of Plasmodium falciparum (DD2) proliferation (Rep 2) (AID 743346). As to conditions: P. falciparum Dd2 in erythrocytes, SYBR Green DNA, 72 h; at 28.5 µM unless noted. In short, it runs like this:
as §1

Test [4] is described as follows: qHTS profiling of the MIPE4 collection as inhibitors of Plasmodium falciparum (HB3) proliferation (AID 743347).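 Note: plate controls were DMSO vehicle wells for no effect and artemisinin wells for full effect.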 As to conditions: P. falciparum HB3 in erythrocytes, SYBR Green DNA, 72 h; at 28.5 µM unless noted. A digest of the protocol: as §1

In test [1], `CCC(C=C[C@@H]1OC(=O)C=C[C@H]1C)=C[C@H](C)CC=CC(C)=C[C@@H](C)C(=O)[C@@H](C)[C@H](O)[C@@H](C)CC(C)=CC(=O)O` came in with a parasite growth, % of DMSO control of 402% [at 1.06 µM]. In test [2], this compound displayed a parasite growth remaining, % of DMSO control (lower = more inhibition) of 97.4% [at 1.06 µM]. Also, the parasite growth, % of control (lower = inhibition) in test [3] is 106% [at 1.06 µM]. The growth, % of control in test [4] was found to be 577% [at 1.06 µM].
For `CC(C)c1cnn2c(NCc3ccccc3)cc(NCCCCCCN)nc12`, the parasite growth, % of DMSO control in test [1] is 6.96%. In test [2], the parasite growth remaining, % of DMSO control (lower = more inhibition) was 12.1%. In addition, the parasite growth, % of control (lower = inhibition) in test [3] stood at 11.2%. Besides, the growth, % of control in test [4] was 2.16%.
In test [1], `CNC(=O)Nc1ccc(-c2nc(N3CC4CCC(C3)O4)c3cnn(C4CCC5(CC4)OCCO5)c3n2)cc1` registered a parasite growth, % of DMSO control of 5.91%. The compound further returned a parasite growth remaining, % of DMSO control (lower = more inhibition) in test [2] of 7.38%. Further, the parasite growth, % of control (lower = inhibition) in test [3] came to 8.34%. In addition, in test [4], the growth, % of control was found to be 3.02%.
For `C=C(C)[C@@H]1CC[C@]2(C)CC[C@]3(C)[C@H](CC[C@@H]4[C@@]5(C)CC[C@H](O)C(C)(C)[C@H]5CC[C@]43C)[C@@H]12`, in that order: 44.1%, 92%, 73.8% and 37.4%.
The compound `Cn1cc(C=CC(=O)c2cccc(F)c2)cc1C=CC(=O)NO` displayed a parasite growth, % of DMSO control in test [1] of 69.1%. In test [2], this compound displayed a parasite growth remaining, % of DMSO control (lower = more inhibition) of 90.9%. Moreover, the parasite growth, % of control (lower = inhibition) in test [3] turned out to be 56.3%. The compound also displayed a growth, % of control in test [4] of 99.1%.
The compound `Cc1cc(Nc2ncc3c(n2)N(C)C(=O)N(c2cc(NC(=O)c4cccc(C(F)(F)F)c4)ccc2C)C3)n(C)n1` yielded a parasite growth, % of DMSO control in test [1] of 7.35%. For the same compound, the parasite growth remaining, % of DMSO control (lower = more inhibition) in test [2] was determined as 15.8%. In addition, the parasite growth, % of control (lower = inhibition) in test [3] was determined as 15.8%. The growth, % of control in test [4] amounted to 10.8%.
Turning to `C=CC1=C(C(=O)O)N2C(=O)[C@@H](NC(=O)C(=NO)c3csc(N)n3)[C@H]2SC1`, the parasite growth, % of DMSO control in test [1] turned out to be 92.8%. In test [2], the parasite growth remaining, % of DMSO control (lower = more inhibition) is 95.1%. Moreover, the parasite growth, % of control (lower = inhibition) in test [3] is 103%. The compound further came in with a growth, % of control in test [4] of 68.4%.
In the case of `CC(=O)O[C@@]12CO[C@H]1C[C@H](O)[C@@]1(C)C(=O)[C@H](O)C3=C(C)[C@@H](OC(=O)C(O)[C@@H](NC(=O)OC(C)(C)C)c4ccccc4)C[C@@](O)([C@@H](OC(=O)c4ccccc4)[C@@H]21)C3(C)C` (some centres not stated), the parasite growth, % of DMSO control in test [1] came to 5.89%. In addition, the parasite growth remaining, % of DMSO control (lower = more inhibition) in test [2] was 18.8%. Also, the parasite growth, % of control (lower = inhibition) in test [3] was determined as 30.4%. Also, in test [4], the growth, % of control turned out to be 4.16%.
